Holding throughout (conditions): concentration: 10 µM; 24 h
The subject of test [1] is HCC1569. Briefly: cell number relative to DMSO (% of DMSO); higher = more cells (less growth inhibition / toxicity). The method in brief:
(§1)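 Using 384-well plates with 800 cells per well in RPMI plus 10% FBS, HCC1569 and TDF cells were exposed to compounds at 10 µM, in triplicate, for 24 h at 37 °C. Imaging of six fields per well at ×10 followed H1.0 and DAPI staining. The reported quantity, H1.0 nuclear intensity or cell number, is a median of replicates given as percent of the plate control, and HCC1569 values were smoothed for positional effects.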

Test [2] has as its system TDF. The test is described as above. The method in brief:
as §1

The test system of test [3] is TDF. Nature of the test: H1.0 immunofluorescence intensity relative to DMSO (% of DMSO); higher = stronger H1.0 induction, active = 120 or more. The method in brief: as §1
Test [4] has as its system HCC1569. Nature of the test: H1.0 immunofluorescence intensity relative to DMSO (% of DMSO); higher = stronger H1.0 induction, active = 140 or more. The method in brief: as §1

Structures can show the parent of a compound that is named as a salt. ± gives the standard deviation of the averaged measurements.
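For H1.0 immunofluorescence intensity relative to DMSO in this document: TDF is a line of transformed human dermal fibroblasts of mesenchymal origin.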
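For cell number relative to DMSO in this document: TDF denotes transformed human dermal fibroblasts of mesenchymal origin.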

Turning to `CCN1CC2(C)CCC(OC)C34C2C(OC(C)=O)C2(OCOC25CC(OC)C2CC3(O)C5C2OC)C14` (stereo unspecified) [Deltaline], the cell number in the test on HCC1569 [1] was 105; with TDF [2], 104. The H1.0 immunofluorescence intensity with TDF [3] is 98.2 (inactive); in the test on HCC1569 [4], 96.9 (inactive).
On to `O=C(O)C=CC(=O)O.O=[N+]([O-])c1ccc2nc(N3CCNCC3)ccc2c1` [Quipazine, 6-nitro-, maleate], for which the values for the cell number with HCC1569 [1] and with TDF [2] were 96.6 and 95.5, respectively. Moreover, the H1.0 immunofluorescence intensity was 95.2 (inactive) in the test with TDF [3] and 107 (inactive) with HCC1569 [4].
With `COC(C)C(O)(C(=O)OCC1=CCN2CCC(O)C12)C(C)C` (stereo unspecified) [Heliotrine], the cell number in the test on HCC1569 [1] is 99.8; in the test on TDF [2], 105. Also, the H1.0 immunofluorescence intensity was 91.4 (inactive) with TDF [3] and 90.6 (inactive) in the test on HCC1569 [4].
On to `CC1C2Cc3ccc(O)cc3C1(C)CCN2CC1CC1` (single isomer, unassigned; (+)) [(+)-Cyclazocine], for which the figures for the cell number with HCC1569 [1] and with TDF [2] were 102 and 92.2, respectively. For the same molecule, the figures for the H1.0 immunofluorescence intensity in the test with TDF [3] and in the test with HCC1569 [4] were 96.9 (inactive) and 86.8 (inactive), respectively.
On the same counts, the results for `CCCCC(C)C(OC(=O)CC(CC(=O)O)C(=O)O)C(CC(C)CCCCCCC(O)CC(O)C(C)N)OC(=O)CC(CC(=O)O)C(=O)O` (stereo unspecified) [Fumonisin B2] are 100, 102, 97.3 (inactive) and 89.7 (inactive).
With `CCC(CO)NC(=O)C1C=C2c3cccc4c3c(cn4C)CC2N(C)C1.O=C(O)C=CC(=O)O` (stereo unspecified) [Methysergide maleate], the results for the cell number in the test on HCC1569 [1] and with TDF [2] were 101 ± 2.7 and 97.1 ± 7, respectively. Besides, the figures for the H1.0 immunofluorescence intensity with TDF [3] and in the test with HCC1569 [4] were 100 (inactive) and 97 (inactive), respectively.
In the same order, the values of `COc1ccc(C(=O)c2c(C)n(CCN3CCOCC3)c3ccccc23)cc1` [Pravadoline] are 110, 96.5, 98.4 (inactive) and 93.3 (inactive).
Regarding `COc1cccc2c1cc([N+](=O)[O-])c1c(C(=O)O)cc3c(c12)OCO3` [Aristolochic acid A], the cell number in the test on HCC1569 [1] stood at 102; in the test with TDF [2], 110. In addition, the H1.0 immunofluorescence intensity in the test on TDF [3] was 98.4 (inactive); with HCC1569 [4] it was 91.2 (inactive).
With `O=C(NCCN1CCC2(CC1)C(=O)NCN2c1cccc(F)c1)c1ccc(F)c(F)c1`, the cell number in the test on HCC1569 [1] was 92.7; in the test on TDF [2] it was 92.3. Moreover, the H1.0 immunofluorescence intensity with TDF [3] was 110 (inactive); in the test on HCC1569 [4], 107 (inactive).
Consider `CN1C2CC(=O)CC1C(O)C2` (stereo unspecified) [6-Hydroxytropinone], for which the cell number is 103 with HCC1569 [1] and 111 in the test on TDF [2]. Moreover, the H1.0 immunofluorescence intensity was 88.5 (inactive) with TDF [3] and 89.2 (inactive) with HCC1569 [4].
In the same order, the values of `CCC12C=CCN3CCC4(c5ccc(OC)cc5N(C)C4C(O)(C(=O)OC)C1OC(C)=O)C32` (stereo unspecified) [Vindoline] are 102, 91.6, 91.7 (inactive) and 90.1 (inactive).
On the same counts, the results for `Cc1c2ccncc2c(C)c2c1[nH]c1ccccc12` [Ellipticine] are 69.4 ± 8.6, 39.3 ± 6.6, 104 (inactive) and 194 (active).
On the same counts, the results for `O=C1CCCC2C3CCCN4CCCC(CN12)C34` (stereo unspecified) [Matrine] are 100, 94.7, 99.3 (inactive) and 94.6 (inactive).
Turning to `N[C@@](CF)(Cc1cnc[nH]1)C(=O)O` [MK-453 hydrochloride], the cell number with HCC1569 [1] came out at 101; in the test with TDF [2] it was 103. The H1.0 immunofluorescence intensity in the test on TDF [3] is 100 (inactive); in the test with HCC1569 [4] it was 91.5 (inactive).
On to `CN(C)C(=O)Oc1ccc[n+](C)c1.[Br-]` [Pyridostigmine bromide], for which the cell number with HCC1569 [1] was 103; in the test on TDF [2], 107. Besides, the H1.0 immunofluorescence intensity in the test on TDF [3] was 96.8 (inactive); in the test with HCC1569 [4], 108 (inactive).
With `N#CC(OC1OC(COC2OC(CO)C(O)C(O)C2O)C(O)C(O)C1O)c1ccccc1` (stereo unspecified) [Amygdalin], the cell number in the test with HCC1569 [1] came out at 103; in the test on TDF [2] it was 91.7. The H1.0 immunofluorescence intensity with TDF [3] is 100 (inactive); in the test with HCC1569 [4] it was 90.7 (inactive).
Regarding `CCC(C)C(=O)OC1C(O)C2C(CN3CC(C)CCC3C2(C)O)C2CC34OC5(O)C(OC(=O)C(C)(O)C(C)O)CCC3(C)C5C(OC(C)=O)C(OC(C)=O)C4C21O` (stereo unspecified) [Protoveratrine B], the cell number in the test on HCC1569 [1] stood at 104; with TDF [2], 97.9. The H1.0 immunofluorescence intensity was 106 (inactive) in the test with TDF [3] and 93.2 (inactive) in the test with HCC1569 [4].
In the same order, the values of `CC12CCC3C(CCC4=C(O)C(=O)CCC43C)C1CCC2=O` (stereo unspecified) [Formestane] are 105, 98.1, 98.3 (inactive) and 111 (inactive).
Regarding `CC12CCC(O)CC1CCC1C2CCC2(C)C(c3ccc(=O)oc3)CCC12O` (stereo unspecified) [Bufalin], the cell number in the test on HCC1569 [1] came to 52.7; with TDF [2] it was 45. The figures for the H1.0 immunofluorescence intensity with TDF [3] and in the test with HCC1569 [4] were 114 (inactive) and 107 (inactive), respectively.
In the same order, the values of `COc1cc(C2c3cc4c(cc3C(O)C3COC(=O)C23)OCO4)cc(OC)c1OC` (stereo unspecified) [Podophyllotoxin] are 61.2 ± 1.9, 10.1 ± 0.34, 152 (active) and 128 (inactive).
As to `CC1OCC(C[N+](C)(C)C)O1.[I-]` (single isomer, unassigned; (+)) [(+)-cis-Dioxolane iodide], the cell number in the test with HCC1569 [1] was 102; in the test on TDF [2], 103. The H1.0 immunofluorescence intensity was 96 (inactive) in the test on TDF [3] and 99.6 (inactive) in the test with HCC1569 [4].
Turning to `O=c1[nH]c2ccccc2n1C1CCN(CCCC(c2ccc(F)cc2)c2ccc(F)cc2)CC1` [Pimozide], the cell number was determined as 81.2 ± 11 with HCC1569 [1] and 90.7 ± 1.7 in the test on TDF [2]. The H1.0 immunofluorescence intensity in the test with TDF [3] was 107 (inactive); with HCC1569 [4], 144 (active).
In the same order, the values of `CCC1(C2OC(C3OC(O)(CO)C(C)CC3C)CC2C)CCC(C2(C)CCC3(CC(O)C(C)C(C(C)C(OC)C(C)C(=O)[O-])O3)O2)O1.[Na+]` (stereo unspecified) [Monensin] are 90.4, 74.5, 120 (active) and 186 (active).
On the same counts, the results for `C[N+]1(C)CCOC(O)(c2ccc(-c3ccc(C4(O)C[N+](C)(C)CCO4)cc3)cc2)C1.[Br-].[Br-]` (stereo unspecified) [Hemicholinium-3] are 100, 106, 92 (inactive) and 87.8 (inactive).

Source of the values: the supplement of paper PMC7156485.
